Measurements as given in PubChem BioAssay.
Active and inactive are the calls of the source.

Columns and labels:
[1] = E. coli DRC41 culture turbidity changes, primary screen, E. coli filamentation inducer project, strain DRC41, OD650, 48 h (AID 1152);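 note: E. coli MC1000 strain DRC41 lacking acrAB efflux pump and sulA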; details: E. coli DRC41 (acrAB sulA), higher = more signal, called active from +8 up or from −8 down
[2] = small-molecule binders of probe aLefty1, primary screen, biochemical, small-molecule microarray, 635/667 nm fluorescence (AID 1153); details: higher = more signal;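 note: score merges spot fluorescence with signal-to-noise ratio from the scanned slide images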
[3] = PSAC antagonists in infected red cells, primary screen, cell-based, P. falciparum Indochina, OD700, 1 h (AID 1154); details: P. falciparum Indochina infected RBC osmotic lysis, higher = more signal, called active from +8 up or from −8 down
[4] = PSAC antagonists in infected red cells, primary screen, cell-based, P. falciparum Indochina, OD700, 2 h (AID 1155);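 note: lysis reports solute entry through the parasite surface anion channel PSAC; channel blockers reduce lysis of infected cells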; details: P. falciparum Indochina infected erythrocytes, osmotic lysis OD700; higher = more signal, called active from +8 up or from −8 down
[5] = osmotic lysis modulators in infected erythrocytes, primary screen, PSAC antagonist project, cell-based, P. falciparum Indochina, OD700, 3 h (AID 1156); details: higher = more signal, called active from +8 up or from −8 down
[6] = PSAC antagonists in infected red cells, primary screen, cell-based, P. falciparum Indochina, OD700, 18 h (AID 1157); details: P. falciparum Indochina infected erythrocytes, osmotic lysis OD700, 18 h; higher = more signal, called active from +8 up or from −8 down
[7] = modulators of S6 phosphorylation in cells, primary screen, cell-based, A549, cytoblot, luminescence, serum-stimulated (AID 1158); details: A549 phospho-S6 cytoblot, 5 h, higher = more signal;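 note: serum-stimulated A549 lung adenocarcinoma cells; signal is phosphorylated S6 detected by cytoblot immunostaining with HRP secondary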
[8] = target: NADPH oxidase 2 (Homo sapiens) (UniProt P04839); test: NOX2-dependent H2O2 signal modulators, primary screen, NOX inhibitor project, cell-based, HEK293-NOX2, PMA-stimulated, Amplex Red fluorescence (AID 1159); details: 45 min, higher = more signal, called active from +8 up or from −8 down; note: test concentration not given here
[9] = target: NADPH oxidase 4 (Homo sapiens) (UniProt Q9NPH5); test: NOX4-dependent H2O2 signal modulators, primary screen, NOX inhibitor project, cell-based, HEK293-NOX4, tetracycline-induced, Amplex Red fluorescence (AID 1160); details: 45 min, higher = more signal, called active from +8 up or from −8 down
[10] = target: NADPH oxidase 5 (Homo sapiens) (UniProt Q96PH1); test: NOX5-dependent H2O2 signal modulators, primary screen, NOX inhibitor project, cell-based, HEK293-NOX5, Amplex Red fluorescence (AID 1161); details: HEK293-NOX5, ionomycin, 45 min, higher = more signal
[11] = A549 cell viability effects, profiling panel, calcein-AM fluorescence, 48 h, basal (AID 1162); details: higher = more signal; note: test concentration not given here
[12] = adipocyte viability effects, profiling panel, cell-based, 3T3-L1 adipocytes, calcein-AM fluorescence, 48 h, basal (AID 1163); details: 3T3-L1 adipocytes viability, higher = more signal; note: test concentration not given here
[13] = HepG2 cell viability effects, profiling panel, calcein-AM fluorescence, 48 h, basal (AID 1164); details: higher = more signal; note: test concentration not given here
[14] = MM1S cell viability effects, profiling panel, calcein-AM fluorescence, 48 h, basal (AID 1165); details: higher = more signal;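 note: viability of MM1S multiple myeloma cells under basal unstimulated conditions; test concentration not given here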
[15] = basal RPMI8226 viability, no added stimulus, profiling panel, cell-based, calcein-AM fluorescence, 48 h, PK04 Diversity Set (AID 1166); details: RPMI8226 myeloma viability, higher = more signal;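 note: cells grown under basal conditions without added stimulus; test concentration not given here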
[16] = basal HepG2 mitochondrial membrane potential changes, profiling panel, cell-based, JC-1 fluorescence, 24 h, 100 nL compound (AID 1167); details: higher = more signal; note: test concentration not given here
[17] = basal 3T3-L1 adipocyte mitochondrial potential changes, profiling panel, cell-based, JC-1 fluorescence, 3T3-L1 adipocytes, 24 h, 100 nL compound (AID 1168); details: JC-1 mitochondrial fluorescence, higher = more signal, called active from +8 up or from −8 down; note: test concentration not given here
[18] = basal RPMI8226 mitochondrial membrane potential changes, profiling panel, cell-based, JC-1 fluorescence, 24 h, 100 nL compound (AID 1169); details: RPMI8226 myeloma, JC-1 mitochondrial potential fluorescence, higher = more signal; note: test concentration not given here
[19] = basal MM1S mitochondrial membrane potential changes, profiling panel, cell-based, JC-1 fluorescence, 24 h, 100 nL compound (AID 1170); details: higher = more signal; note: test concentration not given here
[20] = A549 lung cancer cell viability effects, profiling panel, resazurin fluorescence, 24 h, PK04 Diversity Set (AID 1171); details: higher = more signal, called active from +8 up or from −8 down; note: test concentration not given here

Chain of NADPH oxidase 5 (Homo sapiens) (Q96PH1 whole entry, looked up): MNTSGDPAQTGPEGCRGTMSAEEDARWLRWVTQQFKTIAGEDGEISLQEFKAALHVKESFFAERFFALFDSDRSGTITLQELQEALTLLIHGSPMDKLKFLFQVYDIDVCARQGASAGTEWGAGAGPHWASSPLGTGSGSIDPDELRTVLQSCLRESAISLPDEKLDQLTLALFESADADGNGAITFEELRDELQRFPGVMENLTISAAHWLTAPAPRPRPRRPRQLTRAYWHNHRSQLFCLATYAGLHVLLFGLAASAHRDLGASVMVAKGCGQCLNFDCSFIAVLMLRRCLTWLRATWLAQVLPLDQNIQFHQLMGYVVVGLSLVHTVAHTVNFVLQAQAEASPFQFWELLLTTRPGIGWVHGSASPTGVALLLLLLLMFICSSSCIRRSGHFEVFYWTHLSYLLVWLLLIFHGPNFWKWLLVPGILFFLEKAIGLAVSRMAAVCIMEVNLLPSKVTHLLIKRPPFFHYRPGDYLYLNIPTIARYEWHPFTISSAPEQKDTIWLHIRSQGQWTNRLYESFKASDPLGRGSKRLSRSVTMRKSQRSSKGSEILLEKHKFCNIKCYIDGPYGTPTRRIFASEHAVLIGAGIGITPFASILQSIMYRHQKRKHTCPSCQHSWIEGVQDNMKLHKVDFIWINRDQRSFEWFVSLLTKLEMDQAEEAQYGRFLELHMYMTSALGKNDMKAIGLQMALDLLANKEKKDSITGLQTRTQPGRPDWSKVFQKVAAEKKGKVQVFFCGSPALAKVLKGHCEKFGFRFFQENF
Chain of NADPH oxidase 2 (Homo sapiens) (P04839 whole entry, looked up): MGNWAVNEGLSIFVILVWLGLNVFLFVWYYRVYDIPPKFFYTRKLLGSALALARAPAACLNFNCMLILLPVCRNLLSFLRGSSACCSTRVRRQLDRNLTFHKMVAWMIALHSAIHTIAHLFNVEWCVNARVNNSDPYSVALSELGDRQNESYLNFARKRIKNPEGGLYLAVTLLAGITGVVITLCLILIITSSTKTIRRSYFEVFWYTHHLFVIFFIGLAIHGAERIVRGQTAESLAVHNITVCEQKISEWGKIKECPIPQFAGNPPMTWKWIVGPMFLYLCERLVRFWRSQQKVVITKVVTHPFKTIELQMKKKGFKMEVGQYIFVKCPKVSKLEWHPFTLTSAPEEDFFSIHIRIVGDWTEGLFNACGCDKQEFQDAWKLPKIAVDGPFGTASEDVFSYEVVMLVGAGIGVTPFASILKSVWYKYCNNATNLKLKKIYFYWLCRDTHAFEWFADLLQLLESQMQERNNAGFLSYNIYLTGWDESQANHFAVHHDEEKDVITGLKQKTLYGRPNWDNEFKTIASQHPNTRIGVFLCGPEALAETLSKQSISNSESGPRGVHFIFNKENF
Chain of NADPH oxidase 4 (Homo sapiens) (Q9NPH5 whole entry, looked up): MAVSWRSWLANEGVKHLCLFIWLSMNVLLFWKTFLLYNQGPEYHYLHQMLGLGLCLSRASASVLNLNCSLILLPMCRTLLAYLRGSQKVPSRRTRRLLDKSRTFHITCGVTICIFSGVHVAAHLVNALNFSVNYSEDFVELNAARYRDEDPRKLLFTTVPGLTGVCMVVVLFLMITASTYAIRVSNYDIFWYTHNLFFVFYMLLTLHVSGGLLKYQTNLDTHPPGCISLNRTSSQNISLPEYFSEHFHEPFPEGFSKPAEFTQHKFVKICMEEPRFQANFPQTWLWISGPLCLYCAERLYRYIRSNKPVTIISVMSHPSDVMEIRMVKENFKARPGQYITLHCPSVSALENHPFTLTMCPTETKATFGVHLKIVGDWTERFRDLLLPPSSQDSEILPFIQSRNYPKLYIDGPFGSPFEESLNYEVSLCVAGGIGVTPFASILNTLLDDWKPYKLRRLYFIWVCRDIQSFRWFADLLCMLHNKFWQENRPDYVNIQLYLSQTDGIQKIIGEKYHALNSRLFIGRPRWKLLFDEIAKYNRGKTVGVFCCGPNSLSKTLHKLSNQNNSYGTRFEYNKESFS

| SMILES | z-score [1] | composite z-score [2] | z-score [3] | z-score [4] | z-score [5] | z-score [6] | z-score [7] | z-score [8] | z-score [9] | z-score [10] | z-score [11] | z-score [12] | z-score [13] | z-score [14] | z-score [15] | z-score [16] | z-score [17] | z-score [18] | z-score [19] | z-score [20] |
| --- | --- | --- | --- | --- | --- | --- | --- | --- | --- | --- | --- | --- | --- | --- | --- | --- | --- | --- | --- | --- |
| C=C(/C(=C/C[C@H](OC(=O)c1ccncc1)c1ccccc1OCCO)c1cc(C(=O)OC)ccc1OC)C(C)C | -0.458 (inactive) | 0.428 | 14.9 (active) | 2.53 (inactive) | 2.19 (inactive) | 1.02 (inactive) | 0.222 | 1.22 (inactive) | -0.614 (inactive) | -1.29 | 0.0292 | 0.322 | -0.275 | -1.85 | -0.122 | 0.589 | -0.617 (inactive) | -0.429 | 0.00378 | 1.47 (inactive) |
| COc1ccc([Si](C)(C)[C@H]2[C@H](CCn3cc([C@H](O)c4ccccc4)nn3)O[C@@]3(C(=O)N(C)c4c(Br)cc(C)cc43)[C@@H]2C)cc1 | 0.45 (inactive) | -0.196 | 5.6 (inactive) | 1.59 (inactive) | 1.25 (inactive) | 1.11 (inactive) | -0.108 | 0.276 (inactive) | 0.825 (inactive) | 0.37 | -1.94 | 1.69 | -4.58 | -2.48 | -4.31 | -0.281 | -0.162 (inactive) | -1 | 0.212 | -2.66 (inactive) |
| COCCOC(=O)N1C(=O)[C@@]2(c3cc(C#CC4(O)CCCCCC4)ccc31)[C@H](c1ccc(OCCO)cc1)N1[C@H](c3ccccc3)[C@H](c3ccccc3)OC(=O)[C@H]1[C@@H]2C(N)=O | -0.137 (inactive) | 0.223 | 4.19 (inactive) | 1.89 (inactive) | 0.295 (inactive) | 0.999 (inactive) | -0.485 | 1.82 (inactive) | 0.847 (inactive) | -0.305 | -0.29 | 0.902 | -1.52 | -3.04 | -3.86 | -2.03 | -0.408 (inactive) | -0.814 | -1.21 | -0.933 (inactive) |
| C=CC[C@]1(C(=O)OC)N=C(c2ccc(OCCCO)cc2)O[C@H]1c1ccccc1N=[N+]=[N-] | -0.908 (inactive) | 1.06 | 30.3 (active) | 26.5 (active) | 5.34 (inactive) | 4.92 (inactive) | 0.26 | -1.89 (inactive) | 0.988 (inactive) | -0.21 | -1.22 | 0.617 | -0.491 | -0.54 | -2.37 | 0.54 | 0.147 (inactive) | -1.13 | 0.676 | -1.6 (inactive) |
| CCCC[C@H]1OB(O)C[C@H]2C1=C(COC)C[C@H]1C(=O)C=CC(=O)[C@H]12 | 0.685 (inactive) | -0.188 | 1.09 (inactive) | 0.272 (inactive) | 0.224 (inactive) | 0.231 (inactive) | 0.0946 | -0.235 (inactive) | -0.663 (inactive) | -0.477 | 0.2 | -0.0373 | -0.0926 | -3.25 | -2.35 | -2.01 | -1.46 (inactive) | -0.59 | -0.898 | -0.347 (inactive) |
| C[N+](C)(C)CCCCCCNC(=O)[C@H]1C[C@H]2C(=O)NCC(=O)N2[C@H]1c1cccc(OCCO)c1 | -0.191 (inactive) | -0.259 | 2.76 (inactive) | 0.462 (inactive) | -1.36 (inactive) | 0.179 (inactive) | 0.142 | 0.752 (inactive) | 1.12 (inactive) | 1.24 | -0.292 | -0.207 | -0.528 | 0.112 | 0.579 | -1.52 | -0.529 (inactive) | 0.0573 | 0.127 | 0.749 (inactive) |
| C=CCC(OC(C)=O)[C@@H]1[C@@H](N(Cc2cccc3ccccc23)C(=O)c2ccc(C)cc2)c2cc(OCCCO)ccc2N1C(=O)c1ccc2ccccc2n1 (stereo not given in full) | 2.18 (inactive) | 0.0009 | 1.83 (inactive) | -0.623 (inactive) | -1.16 (inactive) | -1.37 (inactive) | 1.62 | -0.604 (inactive) | 0.807 (inactive) | 2.44 | 0.375 | 0.694 | 1.14 | 0.823 | -0.473 | 2.11 | 0.199 (inactive) | 0.187 | -1.25 | 0.34 (inactive) |
| CC1CC/C=C\[C@H]2OC34C=CCN(CCN5CCOCC5)C(=O)[C@H]3N(CCCCCCO)C(=O)[C@@H]4C2C(=O)O1 (stereo not given in full) | -0.044 (inactive) | -0.187 | 0.592 (inactive) | 0.267 (inactive) | 0.215 (inactive) | 0.182 (inactive) | -0.375 | 0.726 (inactive) | -0.0532 (inactive) | 1.96 | 0.919 | 0.24 | 1.1 | 1.42 | -0.575 | 0.37 | -0.44 (inactive) | -0.0357 | 0.606 | -0.116 (inactive) |
| CCCCCN1CC=CC23O[C@@H]4C=CCOC(=O)[C@@H]4[C@H]2C(=O)N(CCCCCO)[C@@H]3C1=O (stereo not given in full) | 1.73 (inactive) | -0.0766 | 1.47 (inactive) | 0.702 (inactive) | 1.45 (inactive) | 0.601 (inactive) | 0.461 | 1.35 (inactive) | 0.575 (inactive) | 1.94 | -0.438 | -0.28 | -1.03 | 1.27 | -1.6 | -0.012 | 0.211 (inactive) | 0.85 | 0.876 | -0.0947 (inactive) |
